“And” between values parts separate entries of the source, which are not always exact repeats. Identical values can stand only once.
How the values were obtained:
Assay type in all cases: functional
[1] = target: Solute carrier family 2, facilitated glucose transporter member 1 (Homo sapiens) (UniProt P11166); experiment: ST_JUDE_LEISH: Cytotoxicity at 2uM final concentration against transgenic Leishmania Mexicana promastigotes LmGLUT1 that are glucose transport deficient and complemented with the human glucose transporter GLUT1. Activity is measured by DNA content using SYBR green in vitro
[2] = target: Hexose transporter 1 (Plasmodium falciparum) (UniProt O97467); experiment: ST_JUDE_LEISH: Cytotoxicity at 2uM final concentration against transgenic Leishmania Mexicana promastigotes LmPfHT that are glucose transport deficient and complemented with the Plasmodium falciparum hexose transporter. Activity is measured by DNA content using SYBR green in vitro
[3] = target: Glucose transporter (Leishmania mexicana) (UniProt O61059); experiment: ST_JUDE_LEISH: Cytotoxicity at 2uM final concentration against transgenic Leishmania Mexicana promastigotes LmGT2 that are glucose transport deficient and complemented with the L. Mexicana glucose transporter 2. Activity is measured by DNA content using SYBR green in vitro

Sequence of Solute carrier family 2, facilitated glucose transporter member 1 (Homo sapiens) (P11166 whole entry): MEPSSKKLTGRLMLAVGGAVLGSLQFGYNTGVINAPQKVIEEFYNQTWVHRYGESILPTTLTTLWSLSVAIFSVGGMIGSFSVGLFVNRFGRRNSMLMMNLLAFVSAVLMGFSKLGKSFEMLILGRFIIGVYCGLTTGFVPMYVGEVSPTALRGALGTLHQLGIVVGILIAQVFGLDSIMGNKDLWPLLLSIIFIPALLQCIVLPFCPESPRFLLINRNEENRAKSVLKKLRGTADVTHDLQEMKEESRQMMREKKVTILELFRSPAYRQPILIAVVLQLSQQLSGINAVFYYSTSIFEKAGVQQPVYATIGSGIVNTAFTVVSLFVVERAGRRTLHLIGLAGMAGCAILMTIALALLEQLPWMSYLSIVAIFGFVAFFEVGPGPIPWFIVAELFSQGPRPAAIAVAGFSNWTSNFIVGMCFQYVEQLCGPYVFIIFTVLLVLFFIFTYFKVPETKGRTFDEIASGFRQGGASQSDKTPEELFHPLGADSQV

Work on `Nc1ccncc1C(=O)NCCCCN1CCN(c2nsc3ccccc23)CC1` yielded an inhibition [1] of -0.32%, an inhibition [2] of 0.47% and an inhibition [3] of -1.16%.
`Clc1ccc(OCc2ccccc2)c(Cc2ccc(-c3nc4cnccc4[nH]3)o2)c1` gave an inhibition [1] of 0.59%, an inhibition [2] of 2.01% and an inhibition [3] of 0.25%.
In the case of `CC(C)N1CCN(c2ccc(OCCCCN3CCN(c4cccc(Cl)c4Cl)CC3)c(C(F)(F)F)c2)CC1`, the inhibition [1] is reported as -0.92%, the inhibition [2] is reported as -1.01% and the inhibition [3] is reported as 0.98%.
For `CC(=O)c1c(Cc2ccccc2Cl)c[nH]c1C`, the inhibition [1] was 4.46%, the inhibition [2] was 3.16% and the inhibition [3] was -1.32%.
`CCC1(C)N=C(N)N=C(N)N1c1ccccc1` (configuration not stated) was tested, and the inhibition [1] was -3.49%, the inhibition [2] was 0% and the inhibition [3] was -3.1%.
Work on `Cc1cccc2nc(-c3cccc(-c4cccc(NC(=O)c5cnccc5C(F)(F)F)c4)c3)[nH]c12` yielded an inhibition [1] of 3.64%, an inhibition [2] of 0.6% and an inhibition [3] of -3.32%.
Compound `SC(=Nc1ccc(Cl)c(Cl)c1)NN=Cc1ccccn1` has an inhibition [1] of 1.55%, an inhibition [2] of 1.69% and an inhibition [3] of -1.58%.
`CCn1c(-c2nonc2N)nc2c(-c3cccc(NC(=O)Nc4ccc(C(F)(F)F)cc4)c3)ncc(OCCCN)c21` was tested, and the inhibition [1] was 2.98%, the inhibition [2] was 2.48% and the inhibition [3] was 3.54%.
`Cc1cc(N[C@@H](CC(C)C)C(=O)NCc2cccs2)nc(NCCc2ccccc2)n1` was tested, and the inhibition [1] was 7.7%, the inhibition [2] was 5.79% and the inhibition [3] was 5.49%.
`CN(C(=O)c1ccc(Br)cc1)c1ccccc1[N+](=O)[O-]` showed an inhibition [1] of -1.57%, an inhibition [2] of -1.07% and an inhibition [3] of -2.57%.
Compound `CN(C)CCNc1cc(-c2ccc3ccccc3c2)nc2ccccc12` has an inhibition [1] of 1.3%, an inhibition [2] of 2.94% and an inhibition [3] of -0.48%.
For `Cc1nc(C)c(CC(=O)Nc2ccc(-c3cccc(-c4nc5cc(C(F)(F)F)ccc5[nH]4)c3)cc2)s1`, the inhibition [1] was 13%, the inhibition [2] was 10.6% and the inhibition [3] was 8.58%.
Compound `CCCCCOc1ccc(/N=C2\C=C(O)C(=O)c3ccccc32)cc1` has an inhibition [1] of 1.82%, an inhibition [2] of 2.9% and an inhibition [3] of 2.17%.
Compound `CCc1cc(Cc2cnc(N)nc2N)cc(CC)c1OC` has an inhibition [1] of 2.48%, an inhibition [2] of 0.46% and an inhibition [3] of -1.28%.
For `Cc1cccc2nc(-c3ccc(-c4ccc(NC(=O)NC5CC5c5ccccc5)cc4)cc3)[nH]c12` (configuration not stated), the inhibition [1] was 0.9%, the inhibition [2] was -1.52% and the inhibition [3] was 4.78%.
Work on `CN(c1ccccc1C(=O)Nc1cc(Cl)ccc1Oc1ccccc1)S(=O)(=O)c1ccccc1` yielded an inhibition [1] of 5.06%, an inhibition [2] of 4.53% and an inhibition [3] of 3.66%.
Work on `CCOc1ccc(-c2nonc2NC(=O)c2ccc(OC)cc2)cc1OCC` yielded an inhibition [1] of -1.17%, an inhibition [2] of 4.75% and an inhibition [3] of -0.16%.
Compound `O=C(NCCCCN1CCC(c2ccc3c(c2OCc2ccncc2)CCCC3)CC1)c1ccc(NC(=O)c2ccc(Cl)cc2)cc1` has an inhibition [1] of 2.33%, an inhibition [2] of 2.42% and an inhibition [3] of 1.29%.
For `CCc1cccc(-n2c(=O)c3cccnc3n2CC(=O)NCc2ccccc2Cl)c1`, the inhibition [1] was 9.08%, the inhibition [2] was 9.17% and the inhibition [3] was 4.33%.
`CCCCNC(=N)Nc1ccc(OCCCOc2ccc(NC(=N)NCCCC)cc2)cc1` was tested, and the inhibition [1] was -1.92%, the inhibition [2] was -1.63% and the inhibition [3] was 0.01%.
`CCOC(=O)c1c(C)n(-c2ccccc2)c2ccc(O)cc12` gave an inhibition [1] of -0.44%, an inhibition [2] of 2.67% and an inhibition [3] of 0.95%.
`COc1ccc(-c2cccc(NC(=O)c3ccc(C#N)cc3)c2)cc1CN1CCCC1` showed an inhibition [1] of 11.3%, an inhibition [2] of 11.1% and an inhibition [3] of 2.91%.
`O=C(NCCCCN1CCCC2c3ccc(O)cc3CCC21)c1ccc(-c2ccccc2)cc1` (configuration not stated) was tested, and the inhibition [1] was 0.24% and 13.2%, the inhibition [2] was 1.39% and 1.92% and the inhibition [3] was 0.13% and -0.76%.
Work on `COc1ccc(-c2ccc(NC(=O)c3ccc(C#N)cc3)cc2)cc1CN1CCCN(C)CC1` yielded an inhibition [1] of 3.03%, an inhibition [2] of 3.17% and an inhibition [3] of -0.21%.
Work on `CC(C)(C)c1cc(NC2CC2)nc(-c2ccccn2)n1` yielded an inhibition [1] of 1.4%, an inhibition [2] of 3.18% and an inhibition [3] of 4.03%.
`N#Cc1ccc(-n2cc(C(=O)Nc3ccc4c(c3)CCN(C3CCC3)CC4)c(C(F)(F)F)n2)cc1` was tested, and the inhibition [1] was 7.01%, the inhibition [2] was 6.79% and the inhibition [3] was 4.42%.
With `CCCN(CCCCCCNCCc1ccc(Cl)cc1)CCc1ccc(O)c(O)c1` the inhibition [1] was -4.9%, the inhibition [2] was -1.72% and the inhibition [3] was -4.57%.
Work on `COc1cccc(Nc2nccc(NCC(O)c3ccc(C(F)(F)F)cc3)n2)c1` (configuration not stated) yielded an inhibition [1] of 7.45%, an inhibition [2] of 8.55% and an inhibition [3] of 2.75%.
In the case of `CCCc1cc(Cc2cnc(N)nc2N)cc(OCCCCCC(=O)O)c1OC`, the inhibition [1] is reported as 1.55%, the inhibition [2] is reported as 0.18% and the inhibition [3] is reported as 0.67%.
Compound `CCC(=O)N(c1ccccc1)C1CCN(CCCC(NC(=O)c2cc(C(F)(F)F)cc(C(F)(F)F)c2)c2ccc(Cl)c(Cl)c2)CC1` (configuration not stated) has an inhibition [1] of 8.75%, an inhibition [2] of 5.36% and an inhibition [3] of 6.09%.
Work on `CCN(CC)CCN(Cc1ccc(-c2ccc(C(F)(F)F)cc2)cc1)C(=O)c1c[nH]c2ccc(Br)cc12` yielded an inhibition [1] of 1.48%, an inhibition [2] of 1.01% and an inhibition [3] of 2.1%.
In the case of `CCOc1ccc2c(=NN=Cc3ccccn3)cc(C)[nH]c2c1`, the inhibition [1] is reported as 9.68%, the inhibition [2] is reported as 7.32% and the inhibition [3] is reported as 6.78%.
For `Oc1ccc(CCNc2nc(NCCCOc3cccc(-c4ccccc4)c3)nc(N3CCNCC3)n2)cc1`, the inhibition [1] was 2.65%, the inhibition [2] was 2.83% and the inhibition [3] was 2.5%.
`Cc1noc(C)c1-c1ccc(C(=C2CCCCCCC2)c2ccc(O)cc2)cc1` gave an inhibition [1] of -4.06%, an inhibition [2] of -2.9% and an inhibition [3] of 5.39%.

— ChEMBL document CHEMBL3433997, “St. Jude Leishmania screening dataset” (2016)
